Here are results for 50 compounds from ChEMBL document CHEMBL3988442, “University of Dundee, Small-Polar-MMV Screening Library” (2021).

The structures appear in SMILES notation.

For assay [1], the target named is T1, Aspartate--tRNA(Asp/Asn) ligase (Mycobacterium tuberculosis (strain ATCC 25618 / H37Rv)) (UniProt P9WFW3). Further: in the data most compounds retested in dose-response had high values.
T1 sequence (whole entry): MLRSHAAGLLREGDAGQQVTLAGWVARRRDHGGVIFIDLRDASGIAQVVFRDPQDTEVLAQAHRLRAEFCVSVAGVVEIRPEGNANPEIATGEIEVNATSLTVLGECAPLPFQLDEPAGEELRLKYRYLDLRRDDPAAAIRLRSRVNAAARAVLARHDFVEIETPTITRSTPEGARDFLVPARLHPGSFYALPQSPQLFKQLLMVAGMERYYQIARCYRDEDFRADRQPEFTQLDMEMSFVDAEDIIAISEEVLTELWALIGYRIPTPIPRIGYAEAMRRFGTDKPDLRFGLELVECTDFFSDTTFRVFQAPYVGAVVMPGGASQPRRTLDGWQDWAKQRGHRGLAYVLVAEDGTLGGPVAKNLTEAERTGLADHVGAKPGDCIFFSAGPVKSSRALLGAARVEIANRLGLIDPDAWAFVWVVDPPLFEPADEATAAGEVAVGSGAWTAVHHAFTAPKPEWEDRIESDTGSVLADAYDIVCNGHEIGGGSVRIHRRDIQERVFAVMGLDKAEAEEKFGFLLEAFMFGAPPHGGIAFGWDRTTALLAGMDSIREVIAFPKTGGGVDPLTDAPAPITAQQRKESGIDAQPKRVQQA
The assay is described as follows: Assay for Asp RNA synthetase-1 from Mycobacterium tuberculosis. The assay is classed as functional. As to conditions: 30 µM. On the set-up: scale not given: direction of the effect not stated beside the values.

The target of assay [2] is Shiga toxin 2 (Escherichia coli O157:H7) (UniProt P09385+P09386). The assay is described as follows: E. coli 0.157:H7 Shiga Toxin SOP - stx2 screening assay. The assay is classed as functional. On the set-up: scale not given: direction of the effect not stated beside the values. As to conditions: 30 µM.

`O=C(O)CCc1cc2n(n1)CCCN(C(=O)c1ccc3cc[nH]c3c1)C2`: the Percent Effect in assay [1] is -1.19%; in assay [2] it was -1.98%.

Consider `CCc1nc(CN(C)CC2CCN(CCO)CC2)no1`, for which the Percent Effect in assay [1] was -1.64%; in assay [2], -1.86%.

In the case of `CCN1CCN(CC(O)c2ccc(OC(F)(F)F)cc2)CC1` (stereo not given), the Percent Effect is 5.22% in assay [1] and -5.3% in assay [2].

As for `CN(C)C(=O)NC[C@H]1OC[C@@H]2CCN(Cc3ccoc3)C[C@@H]21`, the Percent Effect in assay [1] is 1.28%; in assay [2], -22.6%.

For the compound `CN(Cc1ccccn1)C(=O)[C@]12COC[C@H]1CN(Cc1cnn(C)c1)C2`, the figures for the Percent Effect in assay [1] and in assay [2] were -0.844% and -6.88%, respectively.

With `Cc1ncsc1C(=O)NC1CCN(Cc2ccc(C#N)cc2)CC1`, the Percent Effect in assay [1] was 1.55%; in assay [2], -28.6%.

For `CC1CCN(Cc2cnc(S(=O)(=O)CC3CC3)n2CC2CCCO2)CC1` (stereo not given), the Percent Effect in assay [1] is -2.12%; in assay [2], -24.8%.

In the case of `COc1ccc(C(C(=O)O)N2CCCN(C3CCCCC3)CC2)cn1` (stereo not given), the Percent Effect is 2.16% in assay [1] and 0.0125% in assay [2].

Consider `Cc1nc2ccccc2nc1CN(C)CC1CCCN1c1cccnn1` (stereo not given), for which the values for the Percent Effect in assay [1] and in assay [2] were 1.76% and 22.3%, respectively.

Take `CCN1CCN(C(=O)c2ccn(C)c(=O)c2)CC1`: the Percent Effect in assay [1] was 2.87%; in assay [2] it was -14.7%.

For `c1ccc(-c2noc(CN3CCc4cncnc4C3)n2)nc1`, the Percent Effect was 2.21% in assay [1] and -24.6% in assay [2].

Consider `CC(C(=O)NCc1ccnc(N2CCCC2)c1)n1cncn1` (stereo not given), for which the Percent Effect was -2.83% in assay [1] and 27.3% in assay [2].

Take `Cn1nc(C(=O)NCc2ccccn2)c2c1CCS(=O)(=O)C2`: the Percent Effect is -0.726% in assay [1] and -22.4% in assay [2].

For the compound `CCCc1cc(NC2CCc3ncnn3C2)n2ncnc2n1` (stereo not given), the Percent Effect in assay [1] is -2.01%; in assay [2], 1.41%.

`Cc1ccc(NC2CCN(C(=O)c3cnc(C)s3)CC2)nn1`: the Percent Effect in assay [1] is -1.51%; in assay [2] it was -19.5%.

As to `COc1ccc(C[C@H]2CN(c3nnc(C)s3)CC[C@@H]2OC)cc1`, the Percent Effect is 7.75% in assay [1] and -17.5% in assay [2].

As to `CCOCc1cccc(S(=O)(=O)N2CCSCC2)c1`, the Percent Effect is -3.43% in assay [1] and -4.15% in assay [2].

For `CC(C)C(C(=O)N1CCCN(Cc2cnn(C)c2)CC1)n1cncn1` (stereo not given), the Percent Effect in assay [1] is -1.93%; in assay [2], -40.5%.

For the compound `COc1cccc2ccn(CCC(=O)N3CCCC(C(=O)O)C3)c12` (stereo not given), the Percent Effect in assay [1] was 9.22%; in assay [2], -2.31%.

Regarding `CCc1nccn1C1CCCN(C(=O)c2cn3c(C)cccc3n2)C1` (stereo not given), the figures for the Percent Effect in assay [1] and in assay [2] were -4.04% and 4.17%, respectively.

For `O=C(CC1CN(Cc2ccccc2)CCO1)Nc1ccccc1F` (stereo not given), the Percent Effect in assay [1] is -4.94%; in assay [2] it was -0.0564%.

`Fc1ccc(CN2CCCN(Cc3cscn3)CC2)cc1`: the Percent Effect in assay [1] amounted to 1.87%; in assay [2], 2.42%.

With `CCOCCCNc1nc(O)cc(C2CC(=O)N(C)C2)n1` (stereo not given), the values for the Percent Effect in assay [1] and in assay [2] were -1.77% and -22.7%, respectively.

For `Cc1cnn(CC2CCCCN2CC(=O)Nc2c(C)n[nH]c2C)c1` (stereo not given), the values for the Percent Effect in assay [1] and in assay [2] were -1.88% and -12.9%, respectively.

With `CCn1c(CN(C)C)nnc1C1CCN(Cc2cccc(OC)c2)CC1`, the Percent Effect in assay [1] was 0.565%; in assay [2] it was -66.9%.

In the case of `CC1=N[C@@]2(CC[C@@H]3CN(S(=O)(=O)CC(C)C)C[C@@H]32)C(=O)N1CC(C)C`, the results for the Percent Effect in assay [1] and in assay [2] were -0.749% and 9.05%, respectively.

In the case of `COc1cc(C(=O)Nc2c(C)noc2C)ccc1C`, the Percent Effect in assay [1] was -3.4%; in assay [2], -5.89%.

On to `CCOCCn1nc(C)cc1C(=O)N1CCN(C(C)C)C(CC)C1` (stereo not given), for which the Percent Effect in assay [1] is -1.08%; in assay [2] it was 10.1%.

Consider `CCN1C[C@@H]2[C@@H](OC)CCN(S(=O)(=O)c3ccccc3)[C@@H]2C1`, for which the results for the Percent Effect in assay [1] and in assay [2] were -4.66% and -20.4%, respectively.

Turning to `Cn1cc(C2CCCN2Cc2csc(-c3ccsc3)n2)cn1` (stereo not given), the Percent Effect in assay [1] is 7.77%; in assay [2], -5.27%.

`CC(C)c1nc(CN2CCN(C(C)c3nc(C4CC4)no3)CC2)no1` (stereo not given): the values for the Percent Effect in assay [1] and in assay [2] were -2.84% and 5.21%, respectively.

In the case of `Cc1n[nH]c(C)c1NC(=O)CN1CCn2c(nnc2C(C)C)C1`, the Percent Effect in assay [1] is 0.173%; in assay [2] it was 13.2%.

Turning to `COC1CCN(C(=O)Cc2csc(-c3ncccn3)n2)CC1`, the Percent Effect in assay [1] was -5.19%; in assay [2], 12.8%.

Consider `O=C(c1ccc(C2CCCO2)s1)N1CCS(=O)(=O)CC1` (stereo not given), for which the Percent Effect was 3.74% in assay [1] and -6.97% in assay [2].

For `O=C(NCC(F)(F)F)C1CSCN1S(=O)(=O)c1ccc(F)cc1` (stereo not given), the figures for the Percent Effect in assay [1] and in assay [2] were -3.86% and -29.9%, respectively.

With `CNC(=O)C1CCN(C(=O)c2ccn(-c3ccc(F)cc3)n2)CC1`, the figures for the Percent Effect in assay [1] and in assay [2] were 3.5% and 7.26%, respectively.

On to `O=C(CO)N1CCC(c2cncc(-c3cccc(Cl)c3)n2)CC1`, for which the Percent Effect in assay [1] was 4.78%; in assay [2] it was -9.28%.

For the compound `Cc1cc(N2CCC(N(C)C(=O)c3ccccc3)CC2)nc(C)n1`, the values for the Percent Effect in assay [1] and in assay [2] were -5.32% and -9.61%, respectively.

Take `Cc1nccn1C1CCCN(C(=O)c2ccc3c(c2)COC3)C1` (stereo not given): the Percent Effect in assay [1] was -1.72%; in assay [2], -16.7%.

For `O=C(CN1CCCC1Cn1cncn1)Nc1cccnc1` (stereo not given), the figures for the Percent Effect in assay [1] and in assay [2] were 1.28% and 9.88%, respectively.

In the case of `COC(=O)COc1cccc(NS(=O)(=O)c2cc(C(=O)O)cs2)c1`, the Percent Effect was -3.15% in assay [1] and -53.3% in assay [2].

Regarding `CC(C)NC(=O)[C@@H]1CCO[C@@H]2CCN(c3ncccn3)C[C@H]21`, the Percent Effect in assay [1] is 4.69%; in assay [2], -19.4%.

In the case of `CCc1nc(CN(C)C2CCN(CCn3cc(C#N)cn3)C2)no1` (stereo not given), the Percent Effect in assay [1] was found to be 9.06%; in assay [2], 9.46%.

`Nc1cc(CCCNC(=O)NC2CC2)nn1-c1ccccc1`: the Percent Effect in assay [1] was -4.03%; in assay [2] it was -2.96%.

In the case of `CCCc1nc(C)cc(N2CCC3(CCC(=O)N(CCOC)C3)CC2)n1`, the Percent Effect in assay [1] was -4.22%; in assay [2] it was -2.13%.

As to `O=C(C(CNCc1ccsc1)c1ccccc1)N1CCOCC1` (stereo not given), the Percent Effect in assay [1] is 4.13%; in assay [2], -22.6%.

Take `OC(CNCCn1cccn1)c1ccc2c(c1)OCCO2` (stereo not given): the Percent Effect is -4.48% in assay [1] and 3.64% in assay [2].

As to `N#Cc1c(C2CC2)cc(-c2ccc(O)cc2)nc1N`, the values for the Percent Effect in assay [1] and in assay [2] were -1.42% and 15.9%, respectively.

`Cn1cc(C2CC(=O)NC23CCN(CC2CC2)CC3)cn1` (stereo not given): the Percent Effect in assay [1] is -4.05%; in assay [2] it was -21.4%.

As to `COc1ccc(C2OC(COc3ccccc3Br)=NN2C(C)=O)cc1` (stereo not given), the Percent Effect was 0.568% in assay [1] and -36.2% in assay [2].
